Reference: PubChem BioAssay

System: Human papillomavirus type 1a protein E7 (residues 44-93)
Test: HPV1a E7 fragment binders on microarrays, primary screen, biochemical, small-molecule microarray, residues 44-93, 635 nm fluorescence (AID 1108);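 also: E7 fragment applied at 1 µg/mL in TBST for 1 h at 4 C; score combines spot fluorescence with its signal to noise ratio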
Conditions: small-molecule microarray binding, fluorescence 635 nm; higher = more signal

Point of comparison: `COc1cccc([C@H]2N[C@H](C(=O)O)CC[C@@H]2C)c1`, composite z-score 0.0991. Against it:
- CO[C@H]1O[C@H](CO)[C@@H](OC(=O)CCc2ccccc2)[C@@H]2OC(=O)[C@H](Cc3cccc(Br)c3)C/C=C/C[C@@H](Cc3cccc(Br)c3)C(=O)O[C@@H]12 — higher, 0.234
- Cc1ccc(S[C@]2(C(=O)NCCCN(C)C)CC(=O)N(C3CCCCC3)[C@@H]2c2ccc(CO)cc2I)cc1 — lower, -1.32
- O=C1O[C@H](c2ccccc2)[C@H](c2ccccc2)N2[C@H]1[C@@H](C(=O)NC[C@H](O)c1ccccc1)[C@]1(C(=O)Nc3ccc(C#CC4(O)CCCCCC4)cc31)[C@H]2c1ccc(OCCO)cc1 — higher, 1.27
- CCCC[C@@H]1C[C@H]1[C@@H](NC(=O)c1cccs1)c1ccc(Cl)cc1 — lower, -0.416
- Cc1ccc(N2C(=O)c3ccccc3[C@@H](C(=O)NCC(F)(F)F)[C@@H]2c2ccc(CO)cc2)nc1 — lower, -2.16
- COCCOC(=O)N1C(=O)[C@@]2(c3cc(C#CCNC(N)=O)ccc31)[C@H](c1ccc(OCCO)cc1)N1[C@H](c3ccccc3)[C@H](c3ccccc3)OC(=O)[C@H]1[C@@H]2C(=O)Nc1nc2ccccc2s1 — higher, 0.376
- O=C1c2ccccc2[C@](Cc2ccccc2I)(C(=O)O)[C@H](c2ccc(CO)cc2)N1C1CCCCC1 — higher, 1.02

System: not listed separately
Test: modulators of HCV replicon luciferase signal, primary screen, HCV replication inhibitor project, Huh7 cells, luciferase reporter (AID 1109);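 also: huh7 hepatoma cells harbouring a luciferase neomycin HCV replicon reporter; luciferase luminescence as measure of HCV replicon replication; test concentration not given here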
Conditions: 48 h, higher = more signal

Point of comparison: `Cc1ccc(S[C@]2(C(=O)NC(C)C)CC(=O)N(C3Cc4ccccc4C3)[C@@H]2c2ccc(CO)cc2)cc1`, z-score -2.01. Against it:
- [N-]=[N+]=NCc1ccccc1C[C@]1(C(N)=O)N=C(c2ccc(OCCCO)cc2)O[C@H]1c1ccccc1CN=[N+]=[N-] — lower, -2.34
- C[N+](C)(C)CCCC[C@@H]1NC(=O)[C@H]2C[C@@H](C(=O)NCc3ccc(F)cc3)[C@@H](c3cccc(OCCO)c3)N2C1=O — higher, 0.328
- C=CCC(OC(C)=O)[C@@H]1[C@@H](N(Cc2ccc(-c3ccccc3)cc2)C(=O)c2ccc(-c3ccccc3)cc2)c2cc(OCCCO)ccc2N1C(=O)Cc1ccc(OC)cc1 (some centres not stated) — higher, -1.57
- CO[C@@H]1COC(=O)CC=C[C@@H](C)[C@H](OC)COC(=O)CC=C[C@H]1C — higher, 0.353
- O=C(NCc1ccccc1)[C@@]1(CCS(=O)(=O)c2ccccc2)COC(c2ccc(OCCCO)cc2)=N1 — higher, -1.71
- C=C(CCCC)/C(=C/C[C@@H](OC(=O)c1ccncc1)c1cccc(OCCO)c1)c1cc(C(=O)OC)ccc1OC — lower, -2.29
- CC(C)[Si]1(C(C)C)OCc2cc(C3CC3)nc(-c3ccccc3)c21 — higher, -0.222
- C=CCOC(=O)[C@@H]1[C@H]2C(=O)O[C@H](c3ccccc3)[C@H](c3ccccc3)N2[C@H](c2ccc(OCCOC(=O)[C@H]3C[C@H]4C(=O)N[C@@H](CCCCNC(C)=O)C(=O)N4[C@H]3c3ccc(O)cc3)cc2)[C@@]12C(=O)Nc1ccc(I)cc12 — higher, -1.66
- CC(C)N1CC=CC23O[C@@H]4/C=C\CCCOC(=O)C4[C@H]2C(=O)N(CCCCCO)[C@@H]3C1=O (some centres not stated) — higher, 0.0844
- O=C1O[C@@H](c2ccccc2)[C@@H](c2ccccc2)N2[C@@H](c3ccc(OCCO)cc3)[C@]3(C(=O)Nc4ccc(C#CCCO)cc43)[C@@H](C(=O)N3CCN(c4ncccn4)CC3)[C@H]12 — higher, -0.347
- COC(=O)[C@@]1(Cc2ccc(OC)cc2)[C@H]2c3cc(C(=O)N(C)C)n(CCc4ccc(OC)c(Br)c4)c3C[C@H]2CN1C(=O)c1ccccc1 — lower, -2.54
- CSCC[C@@H]1NC(=O)CC=C[C@@H](C)COC(=O)[C@H](CCSC)NC(=O)CC=C[C@@H](C)COC1=O — higher, -0.116
- CO[C@@H]1COC(=O)CC=C[C@H](C)COC(=O)[C@H](Cc2ccccc2)NC(=O)CC=C[C@H]1C — higher, 1.06
- CC(C)(C)OC(=O)CC[C@]1(C(=O)NCCN2CCOCC2)N=C(c2ccc(OCCCO)cc2)O[C@H]1c1ccccc1CN=[N+]=[N-] — higher, -1.77
- CO[C@H]1O[C@H](CO)[C@@H](OC(=O)Nc2ccc3c(c2)OCO3)[C@H](OC(=O)Nc2ccccc2)[C@@H]1OC(=O)Nc1ccccc1 — higher, -1.69
- CCc1cccc(NC(=O)O[C@H]2[C@H](OC(=O)Nc3ccccc3)[C@@H](OC(=O)Nc3ccccc3)[C@@H](OC)O[C@@H]2CO)c1 — lower, -3.51
- CC(C)(C)OC(=O)CC[C@@]1(C(=O)NCc2ccccc2)N=C(c2ccc(OCCCO)cc2)O[C@@H]1c1ccccc1 — lower, -3.13
- C=CCNC(=O)[C@H]1[C@@H]2C(=O)O[C@@H](c3ccccc3)[C@@H](c3ccccc3)N2[C@@H](c2ccccc2OCCO)[C@]12C(=O)N(C(=O)OCCOC)c1ccc(C#CCNC(N)=O)cc12 — higher, -1.08
